Screening data (PubChem BioAssay)
Autofluor counter = compound fluorescence in toxin protease inhibitor counterscreen; compound autofluorescence counterscreen, microsphere flow cytometry; stronger effect = higher value; fluorescence intensity (concentration not given with the values); 360,000 tested, 3.1% active; in the data active means fluorescence intensity above about 16000; inconclusive means no clear call, values can overlap the other calls
BoNT F protease = blocks Botulinum neurotoxin F light chain protease | inhibition, % at 10 µM | Multiplex microsphere protease cleavage assay, flow cytometry | 360,000 tested, 0.22% active; in the data active means inhibition above about 35%, passing the limit was not always enough; inconclusive means no clear call, values can overlap the other calls; further: plate controls were buffer without enzyme for full effect and enzyme alone for no effect
3CLpro inhibitor = SARS-CoV 3CLpro protease inhibition; AID 1706; inhibition, % at 6 µM; 290,000 tested, 0.14% active; P0C6X7; recombinant SARS-CoV 3CLpro, quenched FRET peptide cleavage; in the data active means inhibition above about 12%
BoNT A protease = blocks Botulinum neurotoxin A light chain protease; 360,000 tested, 0.17% active; multiplex microsphere protease substrate cleavage, flow cytometry; AID 588499; inhibition, % at 10 µM; further: plate controls were buffer without enzyme for full effect and enzyme alone for no effect
Anthrax LF inh2 = anthrax lethal factor protease inhibition; multiplex microsphere protease cleavage assay, LF; P15917; AID 588501; 360,000 tested, 0.12% active; inhibition, % at 10 µM; further: plate controls were buffer without enzyme for full effect and enzyme alone for no effect
Target sequence (P15917 whole entry, looked up): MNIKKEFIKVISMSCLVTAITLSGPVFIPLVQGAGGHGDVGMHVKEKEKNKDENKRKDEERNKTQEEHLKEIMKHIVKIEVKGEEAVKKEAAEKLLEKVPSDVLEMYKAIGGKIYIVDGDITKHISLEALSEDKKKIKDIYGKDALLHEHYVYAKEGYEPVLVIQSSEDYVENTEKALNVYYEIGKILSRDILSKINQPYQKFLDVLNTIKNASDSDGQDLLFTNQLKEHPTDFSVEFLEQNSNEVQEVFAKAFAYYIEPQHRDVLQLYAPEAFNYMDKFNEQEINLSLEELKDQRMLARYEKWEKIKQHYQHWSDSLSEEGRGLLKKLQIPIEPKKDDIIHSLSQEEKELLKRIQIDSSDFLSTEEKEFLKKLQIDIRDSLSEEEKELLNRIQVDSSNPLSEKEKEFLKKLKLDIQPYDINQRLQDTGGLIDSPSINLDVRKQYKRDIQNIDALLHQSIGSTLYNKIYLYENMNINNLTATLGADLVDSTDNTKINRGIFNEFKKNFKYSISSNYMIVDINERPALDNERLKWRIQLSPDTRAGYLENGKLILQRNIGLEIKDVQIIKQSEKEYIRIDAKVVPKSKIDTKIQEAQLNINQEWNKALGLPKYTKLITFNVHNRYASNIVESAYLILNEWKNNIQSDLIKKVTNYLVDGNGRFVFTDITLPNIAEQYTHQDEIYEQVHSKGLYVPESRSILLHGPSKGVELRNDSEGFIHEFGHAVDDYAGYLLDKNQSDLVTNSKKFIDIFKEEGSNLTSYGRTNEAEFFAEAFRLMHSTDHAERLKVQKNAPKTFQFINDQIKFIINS
VHR inh abs = blocks human VHR1 dual specificity phosphatase; inhibition, % at 13.3 µM; P51452; recombinant VHR phosphatase, pNPP absorbance; 290,000 tested, 0.52% active; in the data active means inhibition above about 50%
* marks the source's active call; other numbers are inactive results. Most compounds without a hit are left out; they make up all but 3.9% or so of the library. Unless noted, no stated cut-off is given here; in the data, active means inhibition above about 30%; inconclusive means no clear call, values can overlap the other calls; inactive means below that.

CC(C)CCOC(=O)C1C(c2ccccc2)C(C(=O)O)C1c1ccccc1 (stereo not drawn) was read as Autofluor counter 25168*, BoNT F protease -3.0, 3CLpro inhibitor 6.4, BoNT A protease -2.6, Anthrax LF inh2 0.2 and VHR inh abs -19.9.
For O=C1CCCN1C(=O)CSc1nnnn1-c1cccc(F)c1 the results were Autofluor counter 3822, BoNT F protease -0.1, BoNT A protease -0.4 and Anthrax LF inh2 -0.4.
Screening Cc1ccc(NC(=O)C(Cc2ccccc2)NC(=O)c2ccco2)cc1 (stereo not drawn) returned Autofluor counter 23460*, BoNT F protease -1.2, 3CLpro inhibitor 1.3, BoNT A protease inconclusive, Anthrax LF inh2 -1.1 and VHR inh abs 3.7.
`N#CCc1c(C#N)c(N)nc(N2CCN(Cc3ccc4c(c3)OCO4)CC2)c1C#N` gave Autofluor counter 19575*, BoNT F protease 1.4, 3CLpro inhibitor 3.2, BoNT A protease 4.2, Anthrax LF inh2 -0.2 and VHR inh abs 22.9.
Screening CCOc1ccc(OCC)c(NC(=O)CCn2c(=O)oc3ccccc32)c1 returned Autofluor counter 19376*, BoNT F protease 0.3, 3CLpro inhibitor 0.6, BoNT A protease inconclusive, Anthrax LF inh2 1.1 and VHR inh abs 33.9.
For O=C(c1ccccc1)c1cn(CC(=O)N2CCCc3ccccc32)c2ccccc12 the results were Autofluor counter 10702, BoNT F protease -7.5, 3CLpro inhibitor 1.4, BoNT A protease -0.6, Anthrax LF inh2 1.0 and VHR inh abs 1.6.
`O=C1OCC/C1=C\NCCCN/C=C1\CCOC1=O` gave Autofluor counter 3128, BoNT F protease -0.6, BoNT A protease -0.2 and Anthrax LF inh2 8.3.
`CCn1ncc(C2=NOC(C(=O)Nc3cccnc3)C2)c1C` (stereo not drawn) gave Autofluor counter 22133*, BoNT F protease 4.4, 3CLpro inhibitor -1.8, BoNT A protease 3.0, Anthrax LF inh2 -7.9 and VHR inh abs -14.0.
COc1ccc(CCNS(=O)(=O)c2c(C)[nH]c(C)c2C(=O)N2CCCCC2)cc1OC was read as Autofluor counter 6221, BoNT F protease 1.0, 3CLpro inhibitor -1.8, BoNT A protease 0.3, Anthrax LF inh2 0.0 and VHR inh abs -25.4.
Screening Cc1cc2oc(C(=O)N(Cc3ccccc3)C3CCS(=O)(=O)C3)cc(=O)c2cc1Cl (stereo not drawn) returned Autofluor counter 19953*, BoNT F protease 8.1, 3CLpro inhibitor 1.8, BoNT A protease 6.2, Anthrax LF inh2 4.3 and VHR inh abs 11.6.
`CC(Nc1cc(N2CCN(C(=O)C(C)(C)C)CC2)ccc1[N+](=O)[O-])c1ccccc1` (stereo not drawn) gave Autofluor counter 23558*, BoNT F protease -6.2, 3CLpro inhibitor 6.2, BoNT A protease -2.0, Anthrax LF inh2 -11.4 and VHR inh abs 21.3.
COc1ccccc1N1CCN(Cc2c(F)cccc2Cl)CC1 was read as Autofluor counter 21264*, BoNT F protease -2.2, 3CLpro inhibitor -1.5, BoNT A protease -1.3, Anthrax LF inh2 -0.8 and VHR inh abs 22.3.
For CC(N)C(=O)NC(C(=O)N1CCCC1C(=O)NC(c1ccccc1)c1ccccc1)C(C)C (stereo not drawn) the results were Autofluor counter 3050, BoNT F protease -2.4, BoNT A protease 0.0 and Anthrax LF inh2 -1.0.
`CCCCCCCCCCCCCCCC(=O)NCCc1c[nH]c2ccccc12` gave Autofluor counter 4130, BoNT F protease -3.8, 3CLpro inhibitor -6.9, BoNT A protease -0.6, Anthrax LF inh2 -8.5 and VHR inh abs 12.0.
CCOC(=O)CSc1nc2c(sc(=S)n2-c2ccccc2OC)c(=O)n1Cc1ccco1 was read as Autofluor counter 16526*, BoNT F protease -5.0, 3CLpro inhibitor 1.5, BoNT A protease -0.9, Anthrax LF inh2 -3.4 and VHR inh abs -0.7.
For CCn1c(SCC(=O)N2CCCc3ccccc32)nnc1-c1cccs1 the results were Autofluor counter 16895*, BoNT F protease -5.1, 3CLpro inhibitor -2.3, BoNT A protease -2.3, Anthrax LF inh2 -1.8 and VHR inh abs 9.1.
`Cc1cc(C)n2nc(SCCC(=O)NCCc3ccccc3)nc2n1` gave Autofluor counter 18555*, BoNT F protease -0.3, 3CLpro inhibitor 2.1, BoNT A protease 3.1, Anthrax LF inh2 -0.9 and VHR inh abs 28.6.
Screening NC(=O)CSc1nnc(CNc2ccc(F)cc2)n1CC1CCCO1 (stereo not drawn) returned Autofluor counter 3211, BoNT F protease -1.9, 3CLpro inhibitor 1.8, BoNT A protease -0.9, Anthrax LF inh2 0.3 and VHR inh abs -20.8.
`Cc1oc2nc(SCCCC(=O)NCCCO)nc(N)c2c1C` gave Autofluor counter 4760, BoNT F protease -29.6, 3CLpro inhibitor 0.2, BoNT A protease -0.9, Anthrax LF inh2 -2.0 and VHR inh abs -4.9.
O=c1c2oc3ccccc3c2ncn1Cc1ccccc1Cl was read as Autofluor counter 10056, BoNT F protease -1.3, 3CLpro inhibitor 4.4, BoNT A protease -0.1, Anthrax LF inh2 -7.3 and VHR inh abs 3.6.
Cc1ccc(S(=O)(=O)NCCn2nc(C)nc2C)cc1 was read as Autofluor counter 5083, BoNT F protease -4.3, 3CLpro inhibitor 5.3, BoNT A protease 0.9, Anthrax LF inh2 -1.2 and VHR inh abs 12.5.
For C=CCN(CC=C)C(=S)Nc1ccccc1 the results were Autofluor counter 22624*, BoNT F protease 1.4, 3CLpro inhibitor -2.7, BoNT A protease 2.7, Anthrax LF inh2 -1.2 and VHR inh abs 9.1.
O=C(NCc1ccccc1)c1cc(-c2ccncc2)nc2ccccc12 was read as Autofluor counter 3230, BoNT F protease -3.8, 3CLpro inhibitor -4.3, BoNT A protease 1.0, Anthrax LF inh2 4.5 and VHR inh abs 52.6*.
For Cc1ccccc1NC(=O)N1CCCC(c2nc(-c3ccc(C(C)C)cc3)no2)C1 (stereo not drawn) the results were Autofluor counter 23120*, BoNT F protease -3.2, 3CLpro inhibitor 3.1, BoNT A protease 0.0, Anthrax LF inh2 -3.0 and VHR inh abs 0.1.
CNC(=S)N1CCN=C1Nc1nc(C)cc(C)n1 was read as Autofluor counter 4745, BoNT F protease 0.0, 3CLpro inhibitor -0.1, BoNT A protease -0.5, Anthrax LF inh2 7.3 and VHR inh abs 28.8.
For Cn1c(=O)n(Cc2ccccc2)c(=O)c2c1nc1n2CCCN1CCc1ccccc1 the results were Autofluor counter 23593*, BoNT F protease -2.6, 3CLpro inhibitor -2.2, BoNT A protease inconclusive, Anthrax LF inh2 -4.9 and VHR inh abs -2.5.
For O=C(NS(=O)(=O)c1ccc(Cl)cc1)c1ccccc1 the results were Autofluor counter 4280, BoNT F protease -5.0, 3CLpro inhibitor 6.0, BoNT A protease -0.3, Anthrax LF inh2 3.6 and VHR inh abs 13.9.
`Cn1c(Br)nc2c1c(=O)n(Cc1ccccc1)c(=O)n2C` gave Autofluor counter 3893, BoNT F protease inconclusive, 3CLpro inhibitor -0.4, BoNT A protease -1.4, Anthrax LF inh2 2.1 and VHR inh abs 8.5.
